Rows were chosen to be rich in hits. Some 12% of all compounds tested hit in one or more screens of this group.
Shiga toxin inh: inhibitors of Shiga toxin in Vero cells. AID 2315. 290,000 tested, 9.2% active. Vero cells, Shiga toxin protein synthesis inhibition reporter. inhibition, % at 38.7 µM; in the data active means inhibition mostly above about 28%, no sharp cut-off; inactive means mostly below about 43%; further: 0% is about no effect
FMDV antiviral: blocks foot and mouth disease virus | Potency, µM (doses to about 57.9 µM), without a hit: top-dose activity change, negative = inhibition, hits mostly inhibitors | FMDV antiviral cell-based qHTS | 410,000 tested, 1.2% active; calls by dose curve; tested in HEK293T cells; further: read-out not given here; potency means the concentration at half of the fitted maximal effect; on the % scale 0 is the no-effect control and ±100 the full control effect; nearly all actives have a fitted effect of over 45% in size
Cycloheximide cs: affects cycloheximide protein synthesis inhibition readout, counter-screen; max response, %; cell reporter, cycloheximide protein synthesis inhibition counterscreen; 300,000 tested, 12% active; in the data active means max response mostly above about 13%, no sharp cut-off; inactive means mostly below about 14%; further: read at 38.3 µM for the half of the compounds with a filed dose; 0% is about no effect
Sm TGR inh: S. mansoni TGR enzyme inhibition; Q962Y6; Potency, µM (titrated, usually from 114 µM), inactives show at the top dose activity change, negative = inhibition, usual class: inhibitors; 360,000 tested, 3% active; purified TGR, DTNB reduction, TNB absorbance 405 nm; active means well fitted inhibition curve with a large enough effect; inconclusive means small, poorly fitted or top-dose-only effect; inactive means no such curve, though single readings can be large or run the other way; further: potency means the concentration at half of the fitted maximal effect; on the % scale 0 is the no-effect control and ±100 the full control effect; nearly all actives have a fitted effect of over 60% in size
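Kinetic colorimetric format: TGR-catalysed, NADPH-driven DTNB reduction monitored via TNB absorbance. Enzyme dispensed at 20 nM; compound exposure 15 min at room temperature before reaction start.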
Active calls of the source: *; ? = inconclusive; nt = no result given.

SMILES | Shiga toxin inh | FMDV antiviral | Cycloheximide cs | Sm TGR inh
O=C(O)c1cccc(Nc2ncnc3ccccc23)c1 | -8 | nt | -2 | 52%
COc1ccc(NC(=S)NC(=O)Cc2ccccc2)cc1 | nt | 58% | 25* | ?
C=C1C2(C(=O)Nc3ccc(SC(F)F)cc3)CCC(C2)C1(C)C (stereo not given) | -5 | ? | -4 | 5%
COc1cccc(Cn2ccn(-c3ccc(F)cc3)c(=O)c2=O)c1 | nt | -10% | nt | -6%
Cc1ccc(NC(=O)/C(Cl)=C\c2ccccc2)cc1 | 6 | -5% | 6 | -1%
Cc1cccc(C)c1NC(=O)Nc1ccc2c(c1)OCO2 | 38 | 16% | 27 | 11%
O=C(Cn1c(=O)nc(-c2ccccc2F)c2cc(Cl)ccc21)Nc1ccccc1C(F)(F)F | nt | 31% | nt | 3%
O=C(Nc1ccc2oc(-c3ccccc3F)nc2c1)c1ccccc1F | 48* | 9% | 30* | -11%
CN(Cc1ccccc1)C(=O)CSc1nc2ccccc2c(=O)n1Cc1ccco1 | 39 | nt | 38* | 2%
Cc1ccc(C(=O)O/N=C(\N)Cc2cccs2)c(Cl)c1 | 85* | -29% | 82* | -10%
COc1ccccc1/C=N/NC(=O)c1cccc(NC(=O)c2ccccc2C)c1 | -6 | -14% | 1 | -6%
CSc1ccc(/C=C/C(=O)NC(=O)c2ccccc2O)cc1 | 20 | 2% | 9.6* | nt
NS(=O)(=O)c1ccc(N2N=C(c3ccc(Br)cc3)CC2c2ccc(F)cc2)cc1 (stereo not given) | -2 | 22µM* | -3 | -3%
CCOc1ccccc1NC(=O)c1cc(S(=O)(=O)N2CCOCC2)cn1C | nt | ? | nt | -4%
NS(=O)(=O)c1ccc(N2N=C(c3ccccc3)CC2c2cccc(F)c2)cc1 (stereo not given) | -5 | -16% | -1 | -1%
CC(NC(=O)c1ccccc1NC(=O)c1ccco1)C(=O)O (stereo not given) | 138* | 8% | 76* | -11%
O=C(CSc1nc2ccccc2c(=O)n1-c1ccccc1)NCc1ccco1 | 41 | -16% | 42* | -29%
O=C(Cc1cn2ccsc2n1)NCc1ccccc1 | 7 | nt | 11 | -3%
O=C1NN(c2ccc(F)c(Cl)c2)C(=O)/C1=C\c1cccc(OC(=O)c2cccs2)c1 | -6 | 28µM* | 14 | -22%
COC(=O)[C@@]1(Cc2ccc(OC)cc2)[C@@H]2C(=CC(=O)[C@H]2CC(=O)C(=O)N(C)C)CN1C(=O)c1ccccc1 | -18 | 25µM* | -5 | ?
CC1CCN(C(=O)CSc2nnc(NC(=O)Nc3ccccc3)s2)CC1 | nt | -20% | nt | 2%
O=C1c2nc3cc(-c4ccco4)[nH]n3c(=O)c2CN1Cc1ccccc1 | -9 | -3% | -1 | 20µM*
COc1ccccc1Cn1c(/C=C/c2ccccc2)nc2ccccc21 | 87* | -18% | 74* | 5%
CCC1CN(CC(=O)NCc2cccc(Br)c2)c2ccccc2S1 (stereo not given) | nt | -14% | nt | -3%
Oc1c(C=Nc2cccnc2)sc2ccccc12 | 95* | 13% | 50* | -9%
SMILES | Shiga toxin inh | FMDV antiviral | Cycloheximide cs | Sm TGR inh
COc1ccccc1NC(=O)COc1ccc(/C=N/NC(=O)CSCc2cc(C)cc(C)c2)cc1 | -17 | ? | -6 | 0%
C=CCOc1ccc(/C=C/C(=O)OCC(=O)N2CCN(C(C)=O)CC2)cc1 | nt | 13% | nt | nt
COc1cc(OC)cc(C(=O)Nc2ccccc2C(=O)N2CCCC2)c1 | 60* | -20% | 30* | -2%
CC(/C=C/c1ccccc1)=N/NC(=O)c1cc([N+](=O)[O-])cc([N+](=O)[O-])c1 | -1 | 0% | -10 | 3%
CCOC(=O)C1CCCN(Cc2ccc(OCc3ccccc3)cc2)C1 (stereo not given) | 99* | 0% | 44* | -1%
CC(C)(C)SCCNC(=O)c1ccc(NS(C)(=O)=O)cc1 | 36* | nt | 16* | -9%
Nc1ccc(C23CC4CC(CC(CO)(C4)C2)C3)cc1 | 12 | 13% | 19* | 13%
CCCC[C@H]1CCCO[C@@](C(=O)NCc2cc(C)n(C)n2)(C(F)(F)F)C1 | -4 | nt | 10 | nt
CCOc1ccc(C(=O)Nc2ccc3nn(-c4ccc(OC)c(Cl)c4)nc3c2)cc1 | nt | -10% | nt | 5%
CCOc1ccc(C(=O)OCC(=O)NCc2ccco2)cc1OCC | -13 | -9% | -4 | 45µM*
O=C(Cc1ccccc1)NC(=S)Nc1ccc(OC(F)F)cc1 | 39* | 22% | 18* | -21%
O=C(N/N=C/c1c[nH]c2ccccc12)c1cc(-c2ccccc2)n[nH]1 | 22 | -5% | 7 | 0%
COc1cccc(-c2cc(C(=O)Nc3cccnc3)no2)c1 | 80* | 3% | 31* | -15%
COc1ccc(CN(C)C(=O)c2cc(-c3ccccc3)nc3ccc(C)cc23)c(OC)c1OC | 27 | -10% | 17* | -20%
CCN(CC)CCN1C(=O)C(=O)/C(=C(/O)c2ccc(OC)cc2)C1c1cccs1 (stereo not given) | 67* | nt | 58* | 45µM*
NC(=O)c1ccccc1NC(=O)c1ccc2ccccc2c1 | 79* | -16% | 57* | -9%
CCOC(=O)C1CCN(C(=O)Cn2ncc3c4ccccc4n(Cc4ccccc4)c3c2=O)CC1 | nt | -27% | nt | 5%
O=C(CN(c1ccccc1)S(=O)(=O)c1ccccc1)NCCSc1nc2ccccc2s1 | 39 | 22µM* | 1 | -20%
O=C(Nc1ccc(Br)cc1F)c1cc(S(=O)(=O)NCc2ccc(F)cc2)ccc1F | nt | 23% | nt | 0%
COc1cc2oc3ccc(C#Cc4ccc(N)cc4)cc3c(=O)c2cc1OC | nt | 7% | nt | nt
CCCOc1ccc(CNC(=O)c2ccc3c(c2)N(Cc2ccccc2)CCS3)cc1 | nt | 19% | nt | 0%
O=c1[nH]c2cc3c(cc2cc1CN(Cc1nnnn1C1CCCC1)C1CCCC1)OCCO3 | 49 | 36% | 19 | 50µM*
COc1cccc(C(=O)Nc2ccc(NC(C)=O)cn2)c1 | 65* | 45% | 31* | -5%
Cc1cc(C(=O)N/N=C/c2c(C)nn(-c3ccccc3)c2C)n[nH]1 | 55* | 7% | 18* | 25%
COc1ccc2[nH]c(=O)c(CN(Cc3ccco3)C(c3nnnn3Cc3ccccc3)C(C)C)cc2c1 (stereo not given) | -34 | ? | 1 | -32%
SMILES | Shiga toxin inh | FMDV antiviral | Cycloheximide cs | Sm TGR inh
Oc1ccc(COC2CCCC2)c2cccnc12 | nt | nt | nt | 18µM*
Cc1ccc(NC(=O)Cn2nnc(-c3ccccc3)n2)c(C)c1 | nt | -4% | nt | 2%
C=CCN1C(=O)/C(=c2\sc3nc(=O)c(Cc4ccccc4)nn3c2=O)c2ccccc21 | -6 | -21% | -2 | 1.4µM*
CN(CCC#N)C(=O)COC(=O)c1c2c(nc3ccccc13)/C(=C/c1ccco1)CC2 | 23 | 27% | 38* | 10µM*
CCC/C=N/NC(=O)c1ccc(F)cc1 | 75* | -17% | 24* | -2%
CCCCCCCCCCCCCCCCCCc1ccc(C(=O)/C=C\C(=O)O)cc1 | nt | -25% | nt | nt
CCc1ccc(NC(=O)c2nnn(Cc3cccc(C(F)(F)F)c3)c2N)cc1 | nt | -12% | nt | -3%
Clc1ccc(OCCN2CCOCC2)cc1Cl | 70* | 34% | 17 | -12%
O=C(c1cc([N+](=O)[O-])ccc1N1CCOCC1)N1CCN(c2ccccc2)CC1 | -3 | nt | -4 | -19%
O=C(/C=C/c1ccc(F)cc1)c1cc(Br)ccc1O | 77* | -19% | 15* | -13%
